“And” between values parts separate entries of the source, which are not always exact repeats. Equal entries are not always repeated. Results filed as inconclusive are left out. The source made the active and inactive calls. Unless noted, calls follow the shape of the dose curve; as a rule, active = well fitted curve in the direction sought with a large enough effect; inconclusive = small, poorly fitted or top-dose-only effect, or another doubt; inactive = no such curve, though single readings can be large; an effect the other way counts as inactive or inconclusive.
Assays:
[1] = tested on: Tov-21-G; experiment: Primary qHTS to identify gynecologic anti-cancer compounds using libraries of approved drugs and bioactive compounds (AID 1345084); settings: Gynecologic cancer cell panel viability, ATPlite luminescence, 48 h; series mostly up to 57.5 µM; also: % is scaled to controls: 0 for no effect and ±100 for the full control effect; nearly all actives have a fitted effect of over 55% in size
Procedure, shortened: (§1)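 Cell viability after 48 h drug treatment, ATPlite luminescence readout; five doses.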

[2] = tested on: Tov112D; experiment: as above; settings: Gynecologic cancer cell panel viability, ATPlite luminescence, 48 h; series mostly up to 57.5 µM
Procedure, shortened: as §1

[3] = Drug repurposing screens with cells derived from glioblastoma tumor samples (AID 1345199); settings: GBM patient neurospheres viability, ATP luminescence, 48 h; also: nearly all actives have a fitted effect of over 40% in size; also: potency is read from the fitted curve at half-maximal effect; as to activity, negative = cell killing: % is scaled to controls: 0 for no effect and ±100 for the full control effect
Procedure, shortened: (§2)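 Four patient lines of CD133+ GBM neurospheres were screened at several concentrations; hits were retested in those lines plus three slower-growing GBM lines, using 48-hour treatment and ATP-based viability.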

[4] = target: Nuclear receptor subfamily 1 group I member 2 (Rattus norvegicus) (UniProt Q9R1A7); experiment: qHTS assay for small molecule activators of the rat pregnane X receptor (rPXR) signaling pathway (AID 651751; call rule not given here; also: 0% is about no effect); settings: rPXR reporter cells, luciferase (One-Glo), 24 h
Sequence of Nuclear receptor subfamily 1 group I member 2 (Rattus norvegicus) (Q9R1A7 whole entry, looked up): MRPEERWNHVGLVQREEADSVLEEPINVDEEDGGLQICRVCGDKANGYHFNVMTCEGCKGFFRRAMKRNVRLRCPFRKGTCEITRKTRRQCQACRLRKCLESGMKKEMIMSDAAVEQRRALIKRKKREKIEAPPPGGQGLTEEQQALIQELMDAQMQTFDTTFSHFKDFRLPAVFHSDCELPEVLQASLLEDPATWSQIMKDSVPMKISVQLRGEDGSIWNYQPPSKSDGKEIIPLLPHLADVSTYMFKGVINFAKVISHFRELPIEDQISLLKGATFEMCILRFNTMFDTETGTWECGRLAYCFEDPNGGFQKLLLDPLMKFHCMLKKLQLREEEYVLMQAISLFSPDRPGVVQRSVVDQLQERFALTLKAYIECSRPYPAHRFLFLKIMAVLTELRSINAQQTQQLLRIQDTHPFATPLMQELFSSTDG

[5] = qHTS assay for small molecule activators of the human pregnane X receptor (PXR) signaling pathway (AID 720659; call rule not given here; also: 0% is about no effect)
[6] = tested on: astro; experiment: Drug repurposing screens with cells derived from glioblastoma tumor samples (AID 1345199); settings: viability, ATP luminescence, 48 h; series mostly up to 45.9 µM; also: nearly all actives have a fitted effect of over 40% in size; also: potency is read from the fitted curve at half-maximal effect; as to activity, negative = cell killing: % is scaled to controls: 0 for no effect and ±100 for the full control effect
Procedure, shortened: as §2

[7] = at 45.9 µM (top of the series), tumour line B
[8] = at 45.9 µM (top of the series), tumour line D
[9] = at 46 µM (top of the series), tumour line A
[10] = at 46.1 µM (top of the series), tumour line C
[11] = at 20 µM (top of the series), tumour line C
[12] = at 21.2 µM (top of the series), tumour line B
[13] = at 21.2 µM (top of the series), tumour line D

Nc1ccc(S(=O)(=O)c2ccc(N)cc2)cc1
inactive: outcome [1] | outcome [2] | activity, negative = cell killing [3, 7] -14.4% | activity, negative = cell killing [3, 8] 8.15% | activity, negative = cell killing [3, 9] -30% | activity, negative = cell killing [3, 10] -8.46% | max response [4] -2.07% and 2.17% | outcome [5]

C=CCOc1ccccc1OCC(O)CNC(C)C (centres undefined)
inactive: outcome [1] | outcome [2] | activity, negative = cell killing [3, 11] -4.31% | activity, negative = cell killing [3, 12] 1.37% | activity, negative = cell killing [3, 13] -11.5% | outcome [6]

Cc1cccc(Nc2ccccc2C(=O)O)c1C
inactive: outcome [1] | outcome [2] | activity, negative = cell killing [3, 7] -15.4% | activity, negative = cell killing [3, 8] -14.4% | activity, negative = cell killing [3, 9] -20% | activity, negative = cell killing [3, 10] -15.4% | max response [4] 2.62%

CC(CN(C)C)C(C)(O)Cc1ccc(Cl)cc1 (centres undefined)
active: Potency ([3]; tumour line A) 20 µM
inactive: outcome [1] | outcome [2] | activity, negative = cell killing [3, 7] -15.1% | activity, negative = cell killing [3, 10] -8.21% | outcome [6]

C[N+](C)(C)CC(O)CC(=O)[O-] (centres undefined)
inactive: outcome [1] | outcome [2] | activity, negative = cell killing [3, 7] -2.63% | activity, negative = cell killing [3, 8] -13.3% | activity, negative = cell killing [3, 10] -12.8% | outcome [6]

CC(=O)OCC(COC(C)=O)OC(C)=O
inactive: outcome [1] | outcome [2] | activity, negative = cell killing [3, 7] 7.15% | activity, negative = cell killing [3, 8] 15.4% | activity, negative = cell killing [3, 9] -13.4% | activity, negative = cell killing [3, 10] 1.43% | outcome [6] | max response [4] -2.17% and 2.63% | outcome [5]

C[N+](C)(C)CC[N+]1(C)Cc2c(Cl)c(Cl)c(Cl)c(Cl)c2C1
inactive: outcome [1] | outcome [2] | activity, negative = cell killing [3, 7] -5.4% | activity, negative = cell killing [3, 8] -17.9% | activity, negative = cell killing [3, 10] -19.9% | outcome [6]

O=S1(=O)OC(c2ccc(O)cc2)(c2ccc(O)cc2)c2ccccc21
inactive: outcome [1] | outcome [2] | activity, negative = cell killing [3, 7] -17.4% | activity, negative = cell killing [3, 8] -14.4% | activity, negative = cell killing [3, 10] 11.5% | outcome [6]

CCOc1ccccc1O[C@H](c1ccccc1)[C@H]1CNCCO1
inactive: outcome [1] | outcome [2] | activity, negative = cell killing [3, 7] -15.3% | activity, negative = cell killing [3, 10] 11.5% | outcome [6]
active: Potency ([3]; tumour line A) 12.6 µM

NS(=O)(=O)c1cc(C2(O)NC(=O)c3ccccc32)ccc1Cl (centres undefined)
inactive: outcome [1] | outcome [2] | activity, negative = cell killing [3, 11] 3.89% | activity, negative = cell killing [3, 12] 6.28% | activity, negative = cell killing [3, 13] -20.6% | outcome [6]

O=C1c2ccccc2S(=O)(=O)N1CCCCN1CCN(c2ncccn2)CC1
inactive: outcome [1] | outcome [2] | activity, negative = cell killing [3, 7] 1.94% | activity, negative = cell killing [3, 8] -19.1% | activity, negative = cell killing [3, 10] -25.2% | outcome [6]

CCOC(=O)OC(C)OC(=O)[C@@H]1N2C(=O)[C@@H](NC(=O)[C@H](N)c3ccccc3)[C@H]2SC1(C)C (some centres undefined)
inactive: outcome [1] | outcome [2] | activity, negative = cell killing [3, 11] 7.44% | activity, negative = cell killing [3, 12] -8.91% | activity, negative = cell killing [3, 13] -1.55% | outcome [6]

CCCC(O)C(CC)CO (centres undefined)
inactive: outcome [1] | outcome [2] | activity, negative = cell killing [3, 7] -12.1% | activity, negative = cell killing [3, 8] -1.2% | activity, negative = cell killing [3, 9] -19.9% | activity, negative = cell killing [3, 10] 1.39% | max response [4] 7.37% | outcome [5]

NNc1nnc(NN)c2ccccc12
inactive: outcome [1] | outcome [2] | activity, negative = cell killing [3, 7] -9.47% | activity, negative = cell killing [3, 8] -12.6% | activity, negative = cell killing [3, 10] -17.6% | outcome [6]

Cc1c(N(C)C)c(=O)n(-c2ccccc2)n1C
inactive: outcome [1] | outcome [2] | activity, negative = cell killing [3, 7] -5.14% | activity, negative = cell killing [3, 8] -8.5% | activity, negative = cell killing [3, 9] -17.7% | activity, negative = cell killing [3, 10] -17.7% | outcome [6] | max response [4] -0.504% and 0.241% | outcome [5]

CC(=O)SC[C@@H](Cc1ccccc1)C(=O)NCC(=O)OCc1ccccc1
inactive: outcome [1] | outcome [2] | activity, negative = cell killing [3, 11] 2.42% | activity, negative = cell killing [3, 12] -12.3% | activity, negative = cell killing [3, 13] -8.77% | outcome [6]

C[C@@H](c1ncncc1F)C(O)(Cn1cncn1)c1ccc(F)cc1F (some centres undefined)
inactive: outcome [1] | outcome [2] | activity, negative = cell killing [3, 7] -6.32% | activity, negative = cell killing [3, 8] -23.3% | activity, negative = cell killing [3, 10] 6.65% | outcome [6]

CCCCCCCCCCOc1cc2c(=O)c(C(=O)OCC)c[nH]c2cc1OCC
inactive: activity change, negative = cytotoxicity [1] 1.05% [at 6.55 µM] | activity change, negative = cytotoxicity [2] -6.94% [at 6.55 µM] | activity, negative = cell killing [3, 7] 2.17% | activity, negative = cell killing [3, 8] -20.1% | activity, negative = cell killing [3, 10] -26.1% | outcome [6]

CCN1CC(CCN2CCOCC2)C(c2ccccc2)(c2ccccc2)C1=O (centres undefined)
inactive: outcome [1] | outcome [2] | activity, negative = cell killing [3, 7] -13.3% | activity, negative = cell killing [3, 8] -11.4% | activity, negative = cell killing [3, 10] -23.7% | outcome [6]

O=C(O)Cc1cn(-c2ccccc2)nc1-c1ccc(Cl)cc1
inactive: outcome [1] | outcome [2] | activity, negative = cell killing [3, 7] -17.9% | activity, negative = cell killing [3, 8] -13.4% | activity, negative = cell killing [3, 10] -18.4% | outcome [6]

O=C(O)CCCc1ccccc1
inactive: outcome [1] | outcome [2] | activity, negative = cell killing [3, 7] -2.94% | activity, negative = cell killing [3, 8] -2.78% | activity, negative = cell killing [3, 10] -9.45% | outcome [6]

Cc1onc(-c2ccccc2)c1-c1ccc(S(N)(=O)=O)cc1
inactive: outcome [1] | outcome [2] | activity, negative = cell killing [3, 7] -8.7% | activity, negative = cell killing [3, 8] -24.2% | activity, negative = cell killing [3, 10] -2.89% | outcome [6]

Cc1ccc(C(C)C)c(O)c1
inactive: outcome [1] | outcome [2] | activity, negative = cell killing [3, 7] -5.11% | activity, negative = cell killing [3, 8] -0.376% | activity, negative = cell killing [3, 9] -10.8% | activity, negative = cell killing [3, 10] 0.583% | max response [4] -0.755% | outcome [5]

Cc1c(C(=O)NCCO)[n+](=O)c2ccccc2n1[O-]
inactive: outcome [1] | outcome [2] | activity, negative = cell killing [3, 7] -6.85% | activity, negative = cell killing [3, 8] -27.6% | activity, negative = cell killing [3, 9] -29.3% | activity, negative = cell killing [3, 10] -6.62% | outcome [6] | max response [4] 1.89% | outcome [5]

Cc1cc(O)cc(C)c1Cl
inactive: outcome [1] | outcome [2] | activity, negative = cell killing [3, 7] 0.561% | activity, negative = cell killing [3, 8] -6% | activity, negative = cell killing [3, 9] -20% | activity, negative = cell killing [3, 10] 6.74% | outcome [6] | max response [4] 1.15% | outcome [5]

Cc1ccsc1C(=CCCN1CCC[C@@H](C(=O)O)C1)c1sccc1C
inactive: outcome [1] | outcome [2] | activity, negative = cell killing [3, 7] -2.91% | activity, negative = cell killing [3, 8] -7.39% | activity, negative = cell killing [3, 10] 2.1% | outcome [6]

O=C1CC[C@@H](C(=O)O)N1
inactive: outcome [1] | outcome [2] | activity, negative = cell killing [3, 7] -10.6% | activity, negative = cell killing [3, 8] -16.2% | activity, negative = cell killing [3, 10] 1.94% | outcome [6]

NC(=O)c1ccc([N+](=O)[O-])cc1Cl
inactive: outcome [1] | outcome [2] | activity, negative = cell killing [3, 7] -9.49% | activity, negative = cell killing [3, 8] -5.61% | activity, negative = cell killing [3, 10] -36.6% | outcome [6]

O[C@@H]1CO[C@H]2[C@@H]1OC[C@@H]2O
inactive: outcome [1] | outcome [2] | activity, negative = cell killing [3, 7] -8.03% | activity, negative = cell killing [3, 8] 1.68% | activity, negative = cell killing [3, 10] -10.9% | outcome [6]

NCC1CCC(C(=O)Oc2ccc(CCC(=O)O)cc2)CC1 (centres undefined)
inactive: outcome [1] | outcome [2] | activity, negative = cell killing [3, 7] -0.713% | activity, negative = cell killing [3, 8] -15% | activity, negative = cell killing [3, 10] 8.61% | outcome [6]

C[C@@H](N)C(=O)O
inactive: outcome [1] | outcome [2] | activity, negative = cell killing [3, 7] -7.83% | activity, negative = cell killing [3, 8] -21.5% | activity, negative = cell killing [3, 10] 15% | outcome [6]

FC(F)(F)C(Cl)Br (centres undefined)
inactive: outcome [1] | outcome [2] | activity, negative = cell killing [3, 7] -5.12% | activity, negative = cell killing [3, 8] -3.03% | activity, negative = cell killing [3, 9] -22.4% | activity, negative = cell killing [3, 10] -0.139% | outcome [6] | max response [4] 3.38% | outcome [5]

COC(=O)c1ccc(O)cc1
inactive: outcome [1] | outcome [2] | activity, negative = cell killing [3, 7] -4.62% | activity, negative = cell killing [3, 8] -7.84% | activity, negative = cell killing [3, 10] -1.97% | max response [4] -3.01% | outcome [5]

CCCCCCCCCCCCCCCCCCO
inactive: outcome [1] | outcome [2] | activity, negative = cell killing [3, 7] -13.2% | activity, negative = cell killing [3, 8] -6.74% | activity, negative = cell killing [3, 10] -1.06% | outcome [6] | max response [4] 0.797% | outcome [5]

From PubChem BioAssay (NCATS)
